# According to PubChem BioAssay AID1851 (National Center for Advancing Translational Sciences (NCATS), 2009):
# Hit rate of the full screen: of about 16,000 compounds, about 2,600 (16%) were called active. About 20% were inconclusive and are not listed. Calls follow the shape of the dose curve; as a rule, active = well fitted curve in the direction sought with a large enough effect; inconclusive = small, poorly fitted or top-dose-only effect, or effect the other way; inactive = no such curve, though single readings can be large or run the other way. A selection follows. The source holds several records for some structures; these can differ, active in one and inactive in another. Square brackets hold non-standard residues; d marks the D form. Peptide text beside a SMILES is read from it. * marks the point of attachment. ξ: configuration not given here. Cbz = O=C(OCc1ccccc1)*; ξA = CC(N)C(=O)O
# Biological target: Cytochrome P450 2D6 (Homo sapiens) (UniProt P10635)
# Assay: Cytochrome panel assay with activity outcomes
# Details: recombinant CYP, pro-luciferin dealkylation, luminescence, p450-cyp2d6; series mostly up to 57.1 µM; activity, negative = inhibition: at the top concentration
# % is scaled to controls: 0 for no effect and ±100 for the full control effect.
# Sequence of Cytochrome P450 2D6 (Homo sapiens) (P10635 whole entry, looked up): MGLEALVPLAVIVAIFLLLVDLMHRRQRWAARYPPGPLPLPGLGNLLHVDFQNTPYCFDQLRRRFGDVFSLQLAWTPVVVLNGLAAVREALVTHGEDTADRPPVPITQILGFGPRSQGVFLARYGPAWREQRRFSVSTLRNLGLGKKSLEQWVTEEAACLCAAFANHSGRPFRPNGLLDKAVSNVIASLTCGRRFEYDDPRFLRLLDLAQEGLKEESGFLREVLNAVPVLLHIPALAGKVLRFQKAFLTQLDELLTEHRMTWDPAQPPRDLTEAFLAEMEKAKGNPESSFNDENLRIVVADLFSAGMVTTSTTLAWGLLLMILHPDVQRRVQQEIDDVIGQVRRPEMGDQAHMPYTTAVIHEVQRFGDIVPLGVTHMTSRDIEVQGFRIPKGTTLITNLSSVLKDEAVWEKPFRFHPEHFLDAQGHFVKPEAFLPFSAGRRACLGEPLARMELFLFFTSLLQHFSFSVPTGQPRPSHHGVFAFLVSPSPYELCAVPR
Compound,"activity, negative = inhibition",AC50
Cc1cc(C)c2c(SCc3ccc(Cl)cc3Cl)nc(N)nc2n1,-17.3% [at 11.4 µM] (inactive),
COc1ccc2cc(CCNC(=O)C3CC3)c(=O)[nH]c2c1,5.67% (inactive),
CC1CCCN(C/C=C/c2ccccc2[N+](=O)[O-])C1 (centres undefined),,1 µM (active)
CCC(C)(C)n1nnnc1C(c1cc2cc3c(cc2[nH]c1=O)OCO3)N1CCCCC1 (centres undefined),-25.4% (inactive),
COc1ccc(C(C(=O)NC2CCCCC2)N(C(=O)Cc2c[nH]c3ccccc23)c2ccc(NC(C)=O)cc2)cc1OC (centres undefined),,inactive
COC(=O)CNC(=O)C(C)NC(=O)CNC(=O)OCc1ccccc1 (stereo not drawn) (Cbz-Gly-[ξA]-Gly-OMe),25.8% (inactive),
COc1ccc(C(=O)N2CCC3(CCN(C(=O)Nc4cccc(F)c4)CC3)CC2)cc1,4.46% (inactive),
O=C1C=C(NCCN2CCOCC2)CC(c2ccccc2)C1 (centres undefined),-11.2% (inactive),
FC(F)(F)c1ccccc1-c1ccc2ncnc(NCc3cccs3)c2c1,,10 µM (active)
CCOC(=O)c1c(NC(=S)NC(=O)c2cnn(CC)c2)sc2c1CCC(C)C2 (centres undefined),,inactive
Cc1nn(Cc2ccc(Cl)cc2Cl)c(C)c1NC(=O)c1sc2ccccc2c1Cl,-13% (inactive),
CCOC(=O)c1cnc2cc(-c3ccc(C(C)(C)C)cc3)nn2c1N,-11.3% (inactive),
CCCn1nc2cc(C(=O)NCCc3ccc(C)cc3)ccc2c1OCC,,3.55 µM (active)
CCOc1ccc(C(Nc2ccc(C)cc2)P2(=O)OCC(C)(C)CO2)cc1 (centres undefined),17.8% (inactive),
COc1ccc(C(=O)N/N=C/c2cccc3cccnc23)cc1,-11.4% (inactive),
CC(C)=CC(=O)Nc1nnc(C(C)C)s1,-2.19% (inactive),
O=C(/C(=C/c1ccc(Cl)cc1)c1nc2ccccc2[nH]1)c1ccccc1,-29% (inactive),
Cc1ccc(Cn2cccc(NC(=O)NC3CCCCC3)c2=O)cc1,-7.79% (inactive),
O=C(O)c1[nH]c2c([N+](=O)[O-])cc([N+](=O)[O-])cc2c1C(=O)O,11.1% [at 11.4 µM] (inactive),
COc1ccccc1OCc1ccc(C(=O)N(C)C)o1,-26.7% (inactive),
O=C(NCCCN1CCc2ccccc2C1)Nc1ccc(Cl)cc1,,3.55 µM (active)
CC(C)c1nnc(NC(=O)CCC(=O)N2CCN(c3ccccn3)CC2)s1,19.7% (inactive),
COc1ccc(COC(=O)N/N=C2/C[C@@H](O)[C@@H](O)[C@@H]3[C@@H]4C(=O)N(C(C)(C)C)C(=O)[C@H]4CC[C@@H]23)cc1,12.5% [at 11.4 µM] (inactive),
CCOC(=O)c1cc2sc(C)cc2n1CC(=O)N1CCN(C(=O)c2ccco2)CC1,-14.6% (inactive),
Nc1cc(Cl)ccc1Oc1ccccc1,-14.5% (inactive),
Cc1sc(N)c(C(=O)c2cccc(C(F)(F)F)c2)c1C,-0.502% (inactive),
COC(=O)c1cc(C(=O)c2ccc(Cl)cc2Cl)cn1C,9.82% (inactive),
Nc1c2c(nc3ccccc13)CCCC2,,5.01 µM (active) and inactive
COc1ccc(/C(C)=N/NC(=O)c2ccc(CSc3cccc4cccnc34)cc2)cc1OC,-9.22% (inactive),
